# Experimental data as given in PubChem BioAssay (NCI).
# About 83,000 compounds went through this panel and 20% of them were active in at least one assay; those are over-represented in the sample as a whole.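 Growth was measured after 48 h exposure to one concentration of compound in 96-well plates. Values under 10 count as active.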 Values without a mark were called inactive. The source made the active and inactive calls.
# Test system: HL-60(TB) leukemia
# Assay: NCI-60 one-dose screen, 48 h (100 = growth as untreated, 0 = no growth, -100 = all killed)
# Details: 10 µM unless noted
row,Compound,growth
1,Cc1ccc2c(C(C[N+](=O)[O-])c3ccccc3)c(-c3ccccc3)[nH]c2c1 (stereo unspecified),-10.4% [9.5 µM] (active)
2,COc1cccc(/C=C/C(=O)c2cc3c(N)c(C(=O)Nc4cccc5ccccc45)sc3nc2C)c1,3.98% (active)
3,O=C1C=C(c2ccccc2)C(O)(c2ccccc2)C1 (stereo unspecified),85.2%
4,CCc1ccc2c(c1)N(CCO)C1=C(C(=O)OC1)C2c1ccccc1 (stereo unspecified),94.9%
5,C#C[C@@]1(O)[C@@H](CO)O[C@@H](n2cc(C(F)(F)F)c3c(N)ncnc32)[C@@H]1O,-37.6% (active)
6,C[N+](C)(C)CC(=O)N/N=C\c1ccco1,53%
7,C[C@@H]1C(=O)N(C[C@H](Cc2ccccc2)N(Cc2ccccc2)Cc2ccccc2)[C@]1(Cc1ccccc1)C(=O)OC(C)(C)C,62.9%
8,Cc1oc2c(c1C(=O)N1CC[C@@H](N)C1)C(=O)c1c(c(O)c3ccccc3c1O)C2=O,-22.8% (active)
9,COc1ccc(-c2c(N)n[nH]c2-c2ccccc2O)cc1OC,110%
10,C/C(=N/NC(N)=S)c1sc(Nc2cccc(Cl)c2)nc1C,65%
11,Cc1ccc(/C=C2\CN(C(=O)C(Cl)Cl)C/C(=C\c3ccc(C)cc3)C2=O)cc1,-21% (active)
12,Cc1cc(Nc2ncc(Cl)c(Nc3ccccc3S(=O)(=O)C(C)C)n2)c(OC(C)C)cc1C1CCNCC1,-65% (active)
13,COC(=O)[C@]1(C)CCC[C@]2(C)c3ccc(C(C)C)cc3C(=O)[C@@H](Br)[C@@H]12,68.1%
14,O=C(Nc1ccc(-n2ccc3c(NC(=O)c4ccccc4)ncnc32)cc1)c1cccc(C(F)(F)F)c1,43.9%
15,COc1ccc(Cl)cc1NC(=O)c1cc2c(n1C)-c1nc(NC(=O)C(C)(C)C)sc1CC2,82.7%
16,O=C(CC(=O)Nc1cccc(C(=O)O)c1)Nc1cccc(C(=O)O)c1,113%
17,CC(C)=CCC[C@](C)(O)[C@H]1CC[C@]2(C)[C@@H]1CC[C@@H]1[C@@]3(C)C/C(=C/c4cccc([N+](=O)[O-])c4)C(=O)C(C)(C)[C@@H]3CC[C@]12C,68.4%
18,Cc1ccc(-c2nc(C#N)c(S(=O)(=O)NCCO)o2)cc1,-20.1% (active)
19,c1cc2cccc3c4cccc5cccc(c(c1)c23)c54,109%
20,CCOC(=O)c1c(C)oc2ncnc(Nc3ccc(NC(=O)Nc4ccc(CC)cc4)cc3)c12,103%
21,CCOC(=O)c1cocc1C(=O)O,80.9%
22,O=C(Nc1ccccc1)c1sc(-c2cccc(C(F)(F)F)c2)cc1O,40.2%
23,Cc1nn(C)c2ncnc(Nc3ccccc3Br)c12,94.3%
24,C[C@H]1[C@H](C)CC[C@]2(C(=O)N3CCN(C)CC3)CC[C@]3(C)C(=CC[C@@H]4[C@@]5(C)C/C(=C/c6cccnc6)C(=O)C(C)(C)[C@@H]5CC[C@]43C)[C@H]12,-54.4% (active)
25,CC(=O)c1ccc2c3c(n(C)c2c1)CCCC3,93.1%
26,Cc1cccc(NC(=O)c2sc3nc4c(cc3c2N)CCCC4)c1,22.1%
